The values below come from PubChem BioAssay (EPA / NIEHS).

The target of experiment [1] is PGR (gene 5241) (UniProt P06401). Put plainly: TOX21_PR_BLA_Followup_Antagonist_ratio: Tox21 HEK293 Progesterone Receptor (PR) Antagonism Beta-lactamase Follow-Up Assay, Ratio (AID 2283934). The method in brief: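 PR-UAS-bla HEK293T cells, 3,000/well in 2% charcoal-stripped FBS, given compound plus 1nM R5020 agonist for 16 hr at 37C. Beta-lactamase FRET substrate 2 hours, ratio cleaved/uncleaved fluorescence; viability by CellTiter-Glo in same wells.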

Experiment [2] can be described thus: TOX21_PR_BLA_Followup_Agonist_viability: Viability Assessment in the Tox21 HEK293 Progesterone Receptor (PR) Agonism Beta-lactamase Follow-Up Assay (AID 2283935).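 Further: signal loss means lower viability so actives are cytotoxic.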 The method in brief: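 PR-UAS-bla HEK293T cells in 2% charcoal-stripped FBS medium, plated 6 hr before compound addition, exposed 16 hr at 37C. Viability read by CellTiter-Glo ATP luminescence after 30 min at room temperature, in the same wells as the beta-lactamase readout.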

The target in experiment [3] is PGR (gene 5241) (UniProt P06401). Put plainly: TOX21_PR_LUC_Followup_Antagonist: Tox21 HEK293 Progesterone Receptor (PR) Antagonism Luciferase Follow-Up Assay (AID 2283938).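 Further: curve fitted upward as signal gain over DMSO baseline despite antagonist label.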 The method in brief:
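HEK293-PR-A-luc cells, 3,000/well, preincubated 5 h at 37C before compound addition in DMSO; 16 h compound exposure at 37C. ONE-Glo luciferase luminescence read after 30 min at room temperature, fitted relative to DMSO baseline.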

A short description of experiment [4]: TOX21_PR_LUC_Followup_Antagonist_viability: Viability Assessment in the Tox21 HEK293 Progesterone Receptor (PR) Antagonism Luciferase Follow-Up Assay (AID 2283940). The method in brief: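 HEK293-PR-A-luc cells kept in charcoal-stripped FBS medium were plated 5 h before compound addition, then exposed 16 h at 37C; viability read as cellular ATP by luciferase luminescence, loss of signal indicating cytotoxicity.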

Experiment [5] in a line: TOX21_PR_LUC_Followup_Agonist_viability: Viability Assessment in the Tox21 HEK293 Progesterone Receptor (PR) Agonism Luciferase Follow-Up Assay (AID 2283941).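 Further: loss of signal means cytotoxicity so actives lower viability.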 The method in brief: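 HEK293-PR-A-luc cells, kept in 10% charcoal-stripped FBS medium, were treated with compounds for 16 h at 37C. Viability read as cellular ATP by luciferase-coupled luminescence; loss of signal indicates cytotoxicity.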

Experiment [6] can be described thus: CEETOX_H295R_PROG_noMTC: CeeTox H295R High-throughput Steroidogenesis Assay for Progesterone (PROG), maximum tolerated concentration (MTC) filtered results only (AID 2283920; active means hit-call score of the fitted dose curve at least 0.9, where 1 is the maximum; inactive means score below 0.9). To be noted: actives raise or lower the signal. A digest of the protocol:
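H295R cells, prestimulated 48 h with 10 uM forskolin, exposed 48 h to chemical in 0.1% DMSO. Medium progesterone quantified by MTBE extraction and HPLC-MS/MS; bidirectional fit versus DMSO, concentrations not MTT-filtered.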

Experiment [7] can be described thus: TOX21_PR_BLA_Followup_Antagonist_viability: Viability Assessment in the Tox21 HEK293 Progesterone Receptor (PR) Antagonism Beta-lactamase Follow-Up Assay (AID 2283936).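 Further: hits lower the luminescence signal meaning cytotoxicity.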 The method in brief:
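PR-UAS-bla HEK293T cells (3,000/well, 2% charcoal-stripped FBS) given compound plus R5020 agonist, 16 h at 37C. CellTiter-Glo added after bla read, 30 min at room temperature; luminescence loss indicates cytotoxicity.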

For experiment [8], the target named is T1, Thyroid hormone receptor alpha (Rattus norvegicus) + Thyroid hormone receptor beta (Rattus norvegicus) (UniProt P18113+P63059). The experiment is described as follows: TOX21_TR_LUC_GH3_Agonist_Followup: Tox21 GH3 Thyroid Hormone Receptor Agonism Luciferase Follow-Up Assay (AID 2283939). A digest of the protocol: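 Rat GH3 cells (1,500/well) in serum-free assay medium, treated with 15-point series, 92 uM to 5 nM final, for 24 h at 37C. Luciferase via ONE-Glo luminescence; gain of signal fitted against DMSO, T3 positive control.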

Experiment [9] has as its target THRA (gene 7067) (UniProt P10827). Put plainly: TOX21_TRA_COA_Agonist_Followup_ratio: Tox21 Thyroid Hormone Receptor alpha Agonism through Coactivator Recruitment Follow-Up Assay, Ratio (AID 2283948; active means hit-call score of the fitted dose curve at least 0.9, where 1 is the maximum; inactive means score below 0.9). A digest of the protocol:
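Cell-free TR-FRET: GST-tagged TRα LBD (2.5 nM) with 0.10% BSA and compound, then fluorescein-SRC-2 peptide (200 nM) and Tb-anti-GST antibody (2 nM). Readout 520:495 nm ratio (ex 340 nm), normalized to DMSO (0%) and T3 (100%).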

Experiment [10] is described as follows: TOX21_TRB_BLA_Agonist_Followup_viability: Viability Assessment in the Tox21 Thyroid Hormone Receptor beta Agonism Beta-lactamase (BLA) Follow-Up Assay (AID 2283956). A digest of the protocol: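 TRb-bla HEK293T cells (GAL4-DBD/human TRb LBD) in 2% charcoal-stripped FBS medium were exposed 18 h at 37C to 11 concentrations in triplicate. CellTiter-Glo ATP luminescence was read after 30 min at room temperature, with bidirectional fitting against DMSO.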

Experiment [11] concerns the target THRB (gene 7068) (UniProt P10828). The experiment is described as follows: TOX21_TRB_COA_Agonist_Followup_ratio: Tox21 Thyroid Hormone Receptor beta Agonism through Coactivator Recruitment Follow-Up Assay, Ratio (AID 2283963; active means hit-call score of the fitted dose curve at least 0.9, where 1 is the maximum; inactive means score below 0.9). The method in brief:
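Signal is the 520/495 nm emission ratio (excitation 340 nm), scaled between DMSO-only wells as 0% and T3 wells as 100%. It reflects fluorescein-labeled SRC-2 peptide recruitment to GST-TRβ ligand-binding domain detected via terbium anti-GST antibody.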

The target in experiment [12] is T1, Thyroid hormone receptor alpha (Rattus norvegicus) + Thyroid hormone receptor beta (Rattus norvegicus). The experiment is described as follows: TOX21_TR_LUC_GH3_Antagonist_Followup: Tox21 GH3 Thyroid Hormone Receptor Antagonism Luciferase Follow-Up Assay (AID 2283942). The method in brief: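 Antagonist mode: GH3 cells seeded 1,500/well, compounds at 15 concentrations (92 uM to 5nM final) plus T3 at 1.0 nM final, 24 h at 37C. Luciferase read with ONE-Glo after 30 min at room temperature.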

Experiment [13] concerns the target THRA (gene 7067) (UniProt P10827). Put plainly: TOX21_TRA_COA_Antagonist_Followup_ratio: Tox21 Thyroid Hormone Receptor alpha Antagonism through Coactivator Recruitment Follow-Up Assay, Ratio (AID 2283953). A digest of the protocol: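 520:495 nm emission ratio (excitation 340 nm) reports fluorescein-SRC-2 peptide recruitment to GST-TRα LBD by TR-FRET with Tb anti-GST antibody. Values were normalized to DMSO (0%) and T3 control wells (100%); loss of signal indicated antagonism.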

The target of experiment [14] is THRB (gene 7068) (UniProt P10828). Put plainly: TOX21_TRB_BLA_Antagonist_Followup_ratio: Tox21 Thyroid Hormone Receptor beta Antagonism Beta-lactamase (BLA) Follow-Up Assay, Ratio (AID 2283958). The method in brief:
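HEK293T cells with a GAL4-TRb LBD fusion and UAS-bla reporter, 3,000 cells/well in phenol red-free DMEM with 2% charcoal-stripped FBS. Exposed 18 h at 37C to 11 concentrations in triplicate; CCF4 460:530 nm ratio after 2 h, DMSO-referenced.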

Experiment [15] concerns the target PGR (gene 5241) (UniProt P06401). The experiment is described as follows: TOX21_PR_BLA_Followup_Agonist_ratio: Tox21 HEK293 Progesterone Receptor (PR) Agonism Beta-lactamase Follow-Up Assay, Ratio (AID 2283933). A digest of the protocol:
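PR-UAS-bla HEK293T cells in medium with 2% charcoal-stripped FBS were dosed after 6 h plating and incubated 16 h at 37C. LiveBLAzer FRET substrate was added for 2 h at room temperature. Cleaved/uncleaved substrate ratio fitted against DMSO; CellTiter-Glo viability run in the same wells.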

Experiment [16] shares this target. The experiment is described as follows: TOX21_PR_LUC_Followup_Agonist: Tox21 HEK293 Progesterone Receptor (PR) Agonism Luciferase Follow-Up Assay (AID 2283937; active means hit-call score of the fitted dose curve at least 0.9, where 1 is the maximum; inactive means score below 0.9). The method in brief:
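HEK293-PR-A-luc cells, conditioned 5 days in 10% charcoal-stripped FBS medium, seeded 3,000/well for 5 h, then compound-treated 16 h at 37C. ONE-Glo luminescence read after 30 min at room temperature; gain of signal versus DMSO.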

Each structure is given as a SMILES string. Inconclusive results are not listed. The source made the active and inactive calls. How the source made its calls, unless noted: active means hit-call score of the fitted dose curve at least 0.9, where 1 is the maximum; inconclusive means response in the unintended direction; inactive means score below 0.9.

Sequence of PGR (gene 5241) (P06401 whole entry, looked up): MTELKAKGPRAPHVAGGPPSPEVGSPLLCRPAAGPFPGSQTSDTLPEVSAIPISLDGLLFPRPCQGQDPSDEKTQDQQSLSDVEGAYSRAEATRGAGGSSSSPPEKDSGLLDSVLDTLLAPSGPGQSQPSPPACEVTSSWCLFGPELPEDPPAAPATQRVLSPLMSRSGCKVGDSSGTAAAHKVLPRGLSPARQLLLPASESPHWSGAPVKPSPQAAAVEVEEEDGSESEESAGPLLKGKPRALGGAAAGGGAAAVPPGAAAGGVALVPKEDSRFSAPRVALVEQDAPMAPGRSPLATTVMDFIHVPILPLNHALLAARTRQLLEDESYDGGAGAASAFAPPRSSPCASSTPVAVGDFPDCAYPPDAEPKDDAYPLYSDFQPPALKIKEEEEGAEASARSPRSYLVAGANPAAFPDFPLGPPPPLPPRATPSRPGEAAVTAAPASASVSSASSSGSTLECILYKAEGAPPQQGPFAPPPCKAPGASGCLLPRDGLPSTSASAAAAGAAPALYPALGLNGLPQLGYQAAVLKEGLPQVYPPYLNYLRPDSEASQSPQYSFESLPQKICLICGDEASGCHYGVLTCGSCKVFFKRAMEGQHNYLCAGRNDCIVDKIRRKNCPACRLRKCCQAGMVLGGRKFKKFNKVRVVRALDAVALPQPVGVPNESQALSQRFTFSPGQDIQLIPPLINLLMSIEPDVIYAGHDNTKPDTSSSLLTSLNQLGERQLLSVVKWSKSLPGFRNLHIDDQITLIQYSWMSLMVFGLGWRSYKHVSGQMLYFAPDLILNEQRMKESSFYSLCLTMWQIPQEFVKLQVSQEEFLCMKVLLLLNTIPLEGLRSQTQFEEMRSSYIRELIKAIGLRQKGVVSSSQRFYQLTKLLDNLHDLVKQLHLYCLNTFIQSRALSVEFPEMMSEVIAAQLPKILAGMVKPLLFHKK
Sequence of THRB (gene 7068) (P10828 whole entry, looked up, the tested form may be a part): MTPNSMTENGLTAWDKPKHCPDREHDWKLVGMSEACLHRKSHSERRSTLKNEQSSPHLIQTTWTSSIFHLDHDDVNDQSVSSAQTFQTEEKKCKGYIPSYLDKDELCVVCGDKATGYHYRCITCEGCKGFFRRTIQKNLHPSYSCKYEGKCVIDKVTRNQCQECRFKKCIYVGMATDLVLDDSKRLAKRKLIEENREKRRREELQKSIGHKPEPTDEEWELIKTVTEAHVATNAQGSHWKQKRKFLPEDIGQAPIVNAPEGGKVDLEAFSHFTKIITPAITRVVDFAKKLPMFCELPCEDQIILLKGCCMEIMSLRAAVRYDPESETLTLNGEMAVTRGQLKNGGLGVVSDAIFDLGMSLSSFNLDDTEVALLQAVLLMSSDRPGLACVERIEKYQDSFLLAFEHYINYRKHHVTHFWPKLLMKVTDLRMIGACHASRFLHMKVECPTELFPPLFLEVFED
Sequence of THRA (gene 7067) (P10827 whole entry, looked up, the tested form may be a part): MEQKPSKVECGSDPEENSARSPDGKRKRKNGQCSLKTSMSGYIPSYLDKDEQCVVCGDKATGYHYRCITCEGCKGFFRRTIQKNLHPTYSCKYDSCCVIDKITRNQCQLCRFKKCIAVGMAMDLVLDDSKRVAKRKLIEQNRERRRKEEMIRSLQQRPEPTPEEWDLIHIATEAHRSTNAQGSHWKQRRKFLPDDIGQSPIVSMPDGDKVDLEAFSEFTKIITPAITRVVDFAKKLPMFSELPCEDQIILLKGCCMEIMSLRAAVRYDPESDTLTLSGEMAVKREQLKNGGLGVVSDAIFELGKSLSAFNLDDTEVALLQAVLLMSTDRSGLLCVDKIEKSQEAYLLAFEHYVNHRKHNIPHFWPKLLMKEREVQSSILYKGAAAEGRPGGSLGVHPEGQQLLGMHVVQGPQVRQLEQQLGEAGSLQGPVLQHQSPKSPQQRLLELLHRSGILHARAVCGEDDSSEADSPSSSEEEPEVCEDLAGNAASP
T1 sequence (P63059 whole entry, looked up): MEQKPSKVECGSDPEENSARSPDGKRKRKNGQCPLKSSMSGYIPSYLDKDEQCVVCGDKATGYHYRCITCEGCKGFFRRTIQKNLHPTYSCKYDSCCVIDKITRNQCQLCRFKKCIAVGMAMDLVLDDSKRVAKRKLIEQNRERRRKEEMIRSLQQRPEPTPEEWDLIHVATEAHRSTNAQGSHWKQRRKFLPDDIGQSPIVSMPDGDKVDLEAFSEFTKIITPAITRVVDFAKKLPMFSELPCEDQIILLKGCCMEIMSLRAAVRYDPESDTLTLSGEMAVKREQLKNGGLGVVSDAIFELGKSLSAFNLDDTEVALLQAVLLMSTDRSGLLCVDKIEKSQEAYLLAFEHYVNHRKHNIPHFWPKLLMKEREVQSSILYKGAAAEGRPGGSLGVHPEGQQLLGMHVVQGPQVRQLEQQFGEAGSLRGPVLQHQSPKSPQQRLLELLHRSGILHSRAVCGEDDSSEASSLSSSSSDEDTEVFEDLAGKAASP
T1 sequence (P18113 whole entry, looked up): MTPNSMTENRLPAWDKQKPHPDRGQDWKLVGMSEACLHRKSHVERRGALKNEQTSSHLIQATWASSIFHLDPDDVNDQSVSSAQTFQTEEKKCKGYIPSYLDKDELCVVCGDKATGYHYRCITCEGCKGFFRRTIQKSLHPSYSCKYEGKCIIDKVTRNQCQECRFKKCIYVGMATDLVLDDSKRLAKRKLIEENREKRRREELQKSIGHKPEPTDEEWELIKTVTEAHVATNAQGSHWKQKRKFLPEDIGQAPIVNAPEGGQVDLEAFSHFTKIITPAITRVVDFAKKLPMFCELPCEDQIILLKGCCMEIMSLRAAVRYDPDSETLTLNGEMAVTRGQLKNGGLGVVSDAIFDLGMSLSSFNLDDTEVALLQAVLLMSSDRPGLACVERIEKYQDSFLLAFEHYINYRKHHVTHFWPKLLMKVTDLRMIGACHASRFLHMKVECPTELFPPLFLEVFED

`Clc1ccc(C(c2ccccc2Cl)C(Cl)(Cl)Cl)cc1` (stereo not given): the AC50 is 12.7 µM (active) in experiment [1], 46.1 µM (active) in experiment [2], 15.6 µM (active) in experiment [3] and 76 µM (active) in experiment [5]. Besides, in [4], the call was inactive.
Take `Oc1c(Cl)c(Cl)c(Cl)c(Cl)c1Cl`: the outcome in [6] was inactive.
As to `ClC(Cl)=C(c1ccc(Cl)cc1)c1ccc(Cl)cc1`, the values for the concentration at half-maximal activity (AC50) in [1] and in experiment [3] were 24.9 µM (active) and 21.6 µM (active), respectively. Besides, the result in experiment [2], in experiment [7], in [4] and in experiment [5] was inactive.
Regarding `Cc1cc(O)ccc1Cl`, the result in experiment [8], in experiment [9], in experiment [10] and in experiment [11] was inactive.
As to `C[C@]12CCC(=O)C=C1CC[C@@H]1[C@@H]2CC[C@@]2(C)[C@H]1CC[C@]2(C)O`, the result in [1], in experiment [2], in experiment [7], in [3], in experiment [12] and in experiment [13] was inactive. Further, in [14], the result was inactive.
`N#Cc1ccc(N(CC(N)=O)CC(F)(F)F)cc1C(F)(F)F`: the outcome in experiment [15], in [7], in [16], in experiment [4] and in [5] was inactive. For the same compound, the AC50 in experiment [1] and in experiment [3] was 46.1 µM (active) each time.
Regarding `ClC1=C(Cl)[C@]2(Cl)[C@@H]3[C@@H]4C[C@@H]([C@H]5O[C@@H]45)[C@@H]3[C@@]1(Cl)C2(Cl)Cl`, the concentration at half-maximal activity (AC50) in [1] is 20.3 µM (active); in experiment [3] it was 18.2 µM (active). In addition, the call in experiment [2], in experiment [7] and in experiment [4] was inactive.
As for `Oc1ccc(C(c2ccc(O)cc2)(C(F)(F)F)C(F)(F)F)cc1`, the concentration at half-maximal activity (AC50) in experiment [1] is 53.5 µM (active); in experiment [3], 54.7 µM (active). Besides, the result in [2], in experiment [7] and in [5] was inactive.

For orientation: AC50 means the midpoint of the concentration-response curve, whichever way the signal moves.
